This is an account of results in PubChem BioAssay (NCATS).

Records with an inconclusive call do not appear. Values without a mark were called inactive. Calls of active or inactive are those of the source. Calls come from the whole dose curve; as a rule, active = well fitted inhibition curve with a large enough effect; inconclusive = small, poorly fitted or top-dose-only effect; inactive = no such curve, though single readings can be large or run the other way.
% is set by controls: 0 for no effect and ±100 for the full control effect; potency is the fitted concentration of half-maximal effect.

This assay concerns Zika virus NS2B-NS3 protease (unlinked complex). The assay can be described thus: Primary screen GU Rhodamine qHTS for Zika virus inhibitors: Unlinked NS2B-NS3 protease assay (AID 1347159). Note: nearly all actives have a fitted effect of over 60% in size. As to conditions: Recombinant ZIKV NS2B-NS3 protease, Rhodamine110 substrate fluorescence; series mostly up to 107 µM; activity change, negative = inhibition: at the top concentration. The procedure, abridged:
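Compounds, tested up to 114 microM, were incubated for 15 minutes with 25 nM unlinked NS2B-NS3 protease at pH 8.0. Cleavage of 1.5 microM Rhodamine110 substrate was then followed by fluorescence for 15 minutes.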
(In general: qHTS replaces the single test concentration by a dilution series.)
Turning to `COc1ccc(C(=O)Nc2ncc(-c3ccc(C(=O)O)cc3)s2)cc1`, the Potency was 28.2 µM (active).

With `CC(=O)OCC1(O)CCC2C(COC3OC(CO)C(O)C(O)C3OC(=O)/C=C/c3ccc(O)cc3)=COC(OC(=O)CC(C)C)C21` (stereo unspecified), the “activity change, negative = inhibition” value is -29.7% [at 32.5 µM].

On to `Cc1cn(C2C=CC(CO)O2)c(=O)[nH]c1=O` (stereo unspecified), for which the “activity change, negative = inhibition” value is -2.07%.

Take `Cc1[nH]c2ccccc2c1C1=C(NCCc2ccc(F)cc2)C(=O)N(C)C1=O`: the “activity change, negative = inhibition” value was -20.4%.

For `Nc1nccn2c(C3CCC(C(=O)O)CC3)nc(-c3cc4cccc(Cl)c4[nH]3)c12` (stereo unspecified), the Potency is 25.1 µM (active).

Take `CC(C)(C)C(=O)CN1C(=O)[C@H](NC(=O)Nc2cccc(C(=O)O)c2)CN(C2CCCCC2)c2ccccc21`: the Potency is 10 µM (active).
